Values joined by “and” are separate entries in the source; they are usually repeats but may differ in a detail not shown here. Equal entries are not always repeated. Hit rate of the full screen: of about 5,500 compounds, about 2,000 (36%) were called active. Another 18% or so got no clear call; they are omitted. Rule as the data show it: active = normalized growth mostly below about 0.91 (no sharp cut-off); inconclusive = no clear call, values can overlap the other calls; inactive = mostly above about 0.92. The list shows a part of the results.
Assay: chemical genetic growth profiling, strain panel (AID 1159580);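 also: tested at 20 µM; growth read once vehicle control cultures reached saturation at 30 °C; 1 = growth at the plate median or of vehicle wells; lower values mean less growth of the strain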
Settings: S. cerevisiae deletion strains, growth OD

Measured: normalized growth

COc1cc(NS(=O)(=O)c2ccc(N)cc2)ncn1
inactive: locus YAL013W, strain DEP1, hits give low values 0.998 | locus YAL021C, strain ccr4, hits give low values 0.988 | locus YAL026C, strain drs2, hits give low values 0.978 | locus YAL030W, strain snc1, hits give low values 0.999 | locus YBL061C, strain skt5, hits give low values 0.987 | locus YBR009C, strain hhf1, hits give low values 0.996 | locus YBR021W, strain FUR4, hits give low values 1 | locus YBR023C, strain chs3, hits give low values 0.983 | locus YBR171W, strain sec66, hits give low values 0.968 | locus YBR229C, strain ROT2, hits give low values 0.955 | locus YBR231C, strain swc5, hits give low values 0.979 | locus YBR279W, strain paf1, hits give low values 0.964 | locus YCL011C, strain gbp2, hits give low values 0.968 | locus YCL016C, strain dcc1, hits give low values 0.981 | locus YCL029C, strain bik1, hits give low values 0.977 | locus YCL061C, strain MRC1, hits give low values 0.979 | locus YCL069W, strain vba3, hits give low values 0.98 | locus YCR088W, strain abp1, hits give low values 0.97 | locus YDL005C, strain med2, hits give low values 0.978 | locus YDL035C, strain GPR1, hits give low values 0.993 | locus YDL040C, strain nat1, hits give low values 0.969 | locus YDL074C, strain BRE1, hits give low values 0.966 | locus YDL101C, strain DUN1, hits give low values 0.979 | locus YDL134C, strain PPH21, hits give low values 1.01 | locus YDL185W, strain tfp1, hits give low values 0.983 | locus YDL192W, strain arf1, hits give low values 0.978 | locus YDR001C, strain nth1, hits give low values 0.973 | locus YDR069C, strain doa4, hits give low values 1.03 | locus YDR101C, strain arx1, hits give low values 0.972 | locus YDR137W, strain rgp1, hits give low values 0.991 | locus YDR159W, strain sac3, hits give low values 0.916 | locus YDR162C, strain NBP2, hits give low values 0.995 | locus YDR195W, strain ref2 0.918 | locus YDR297W, strain sur2, hits give low values 1 | locus YDR318W, strain mcm21, hits give low values 0.988 | locus YDR334W, strain swr1, hits give low values 0.948 | locus YDR335W, strain msn5, hits give low values 0.971 | locus YDR388W, hits give low values 0.979 | locus YDR392W, strain spt3, hits give low values 0.982 | locus YDR502C, strain sam2, hits give low values 0.984 | locus YEL003W, strain gim4, hits give low values 1 | locus YEL037C, strain rad23, hits give low values 0.999 | locus YEL061C, strain CIN8 (second series), hits give low values 0.96 | locus YEL061C, strain CIN8, hits give low values 0.982 | locus YER015W, strain faa2, hits give low values 0.984 | locus YER016W, strain bim1, hits give low values 0.992 | locus YER110C, hits give low values 0.973 | locus YER111C, strain swi4, hits give low values 0.968 | locus YER155C, strain BEM2 (second series), hits give low values 0.975 | locus YER155C, strain BEM2, hits give low values 1 | locus YER167W, strain BCK2, hits give low values 0.992 | locus YFR010W, strain ubp6, hits give low values 0.97 | locus YGL078C, strain dbp3, hits give low values 0.977 | locus YGL086W, strain mad1, hits give low values 0.981 | locus YGL167C, strain pmr1, hits give low values 0.981 | locus YGL173C, strain kem1, hits give low values 0.993 | locus YGL227W, strain vid30, hits give low values 0.959 | locus YGL240W, strain doc1, hits give low values 0.958 | locus YGL248W, strain PDE1, hits give low values 0.978 | locus YGL253W, strain hxk2, hits give low values 0.979 | locus YGR078C, strain PAC10, hits give low values 0.977 | locus YGR135W, strain pre9, hits give low values 0.999 | locus YGR252W, strain gcn5, hits give low values 0.987 | locus YHR013C, strain ard1, hits give low values 0.986 | locus YHR027C, strain rpn1, hits give low values 0.983 | locus YHR030C, strain SLT2, hits give low values 0.997 and 0.991 | locus YHR079C, strain IRE1 (second series), hits give low values 0.99 | locus YHR079C, strain IRE1, hits give low values 0.97 | locus YHR094C, strain hxt1, hits give low values 0.987 | locus YHR129C, strain ARP1, hits give low values 0.995 | locus YHR142W, strain chs7, hits give low values 0.968 | locus YHR200W, strain rpn10, hits give low values 0.982 | locus YIL066C, strain RNR3, hits give low values 0.976 | locus YIL073C, strain SPO22, hits give low values 1.02 | locus YIL125W, strain kgd1, hits give low values 0.982 | locus YIR030C, strain dcg1, hits give low values 0.974 | locus YJL092W, strain hpr5, hits give low values 0.98 | locus YJL095W, strain BCK1 (second series), hits give low values 0.976 | locus YJL095W, strain BCK1, hits give low values 0.989 and 0.983 | locus YJL115W, strain asf1, hits give low values 0.964 | locus YJL129C, strain trk1, hits give low values 0.963 | locus YJL134W, strain LCB3, hits give low values 0.992 | locus YJL154C, strain vps35, hits give low values 0.971 | locus YJL164C, strain tpk1, hits give low values 1 | locus YJL166W, strain qcr8, hits give low values 0.982 | locus YJL168C, strain set2, hits give low values 0.985 | locus YJL187C, strain SWE1 (second series), hits give low values 0.962 | locus YJL187C, strain SWE1, hits give low values 0.981 | locus YJR043C, strain POL32, hits give low values 0.994 | locus YJR066W, strain TOR1, hits give low values 0.943
